Screens: PubChem, National Center for Advancing Translational Sciences (NCATS)
Most compounds without a hit are left out; they make up all but 10% or so of the library.
SW480 rerep: A quantitative high throughput screen for small molecules that induce DNA re-replication in SW480 colon adenocarcinoma cells; Potency, µM (series often up to 46.1 µM), without a hit: at the top dose re-replication activation, most hits filed as activators; actives 1.8% (n = 340,000); AID 624297, 2012; SW480 DNA re-replication, Hoechst DNA content imaging, 48 h; also: % of control where 0% means no effect; nearly all actives have a fitted effect of over 55% in size
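Cells (250 per well) received 23 nL compound or DMSO by pin tool and were kept 48 hr at 37 C, 5% CO2. Nuclei were then stained with Hoechst for 40 min and scanned for DNA content.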
RORg inh: qHTS for inhibitors of ROR gamma transcriptional activity. Nuclear receptor ROR-gamma (Mus musculus), P51450. Drosophila S2 Gal4-RORgamma UAS-luciferase reporter, 20 h. Potency, µM (titrated, usually from 53.6 µM), for the others: at the highest dose activity change, negative = inhibition, actives largely listed as inhibitors. AID 2551, 2010. actives 5.4% (n = 310,000); also: % is scaled to controls: 0 for no effect and ±100 for the full control effect; nearly all actives have a fitted effect of over 60% in size
Target sequence (P51450 whole entry, looked up, the tested form may be a part): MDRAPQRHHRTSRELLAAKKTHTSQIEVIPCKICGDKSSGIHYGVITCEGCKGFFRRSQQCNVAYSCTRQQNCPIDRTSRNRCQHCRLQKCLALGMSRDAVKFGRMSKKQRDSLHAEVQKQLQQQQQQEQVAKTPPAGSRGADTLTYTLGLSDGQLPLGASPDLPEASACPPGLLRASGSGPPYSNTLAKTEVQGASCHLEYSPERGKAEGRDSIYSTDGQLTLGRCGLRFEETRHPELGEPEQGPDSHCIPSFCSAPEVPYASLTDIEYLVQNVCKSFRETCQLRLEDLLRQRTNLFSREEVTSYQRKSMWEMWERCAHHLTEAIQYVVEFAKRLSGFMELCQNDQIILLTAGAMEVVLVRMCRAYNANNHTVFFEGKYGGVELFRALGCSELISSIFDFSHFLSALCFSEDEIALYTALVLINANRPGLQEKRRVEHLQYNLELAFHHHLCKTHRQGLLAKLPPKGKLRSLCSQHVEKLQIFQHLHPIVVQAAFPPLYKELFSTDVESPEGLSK
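Read-out: Photinus luciferase luminescence; inhibitors lower reporter signal. Insect Schneider cells with Gal4-ROR gamma fusion under metallothionein promoter, UAS reporter; 700 uM final copper sulfate induction, 20 hr, ambient temperature.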
Gal4-VP16 FLuc: VP16 counterscreen qHTS for inhibitors of ROR gamma transcriptional activity | Drosophila S2 Gal4-VP16 UAS-luciferase, luminescence, 20 h | Potency, µM (titrated, usually from 53.6 µM), without a hit: top-dose activity, negative = inhibition, usual class: inhibitors | actives 3.5% (n = 310,000) | AID 2546, 2010;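 also: Gal4-VP16 expression switched on by copper sulfate through the metallothionein promoter; % is scaled to controls: 0 for no effect and ±100 for the full control effect; nearly all actives have a fitted effect of over 50% in size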
MCF10A rereplic: A quantitative high throughput screen for small molecules that induce DNA re-replication in MCF 10a normal breast cells; Potency, µM (doses to about 46.1 µM), for the others: at the top dose activity, positive = re-replication, hits mostly activators; MCF 10A DNA re-replication, Hoechst nuclear intensity, 48 h; actives 2.9% (n = 350,000); also: % of control where 0% means no effect; nearly all actives have a fitted effect of over 50% in size
KB-V1 cytotox: qHTS assay for MDR1-selective chemotherapeutics: Primary screen using the drug-selected MDR subline cells KB-V1; KB-V1 MDR cells viability, CellTiter-Glo, 72 h; Potency, µM (top dose mostly 46.1 µM), actives largely listed as cytotoxic; actives 3.4% (n = 400,000); AID 1347076, 2019; also: % is scaled to controls: 0 for no effect and ±100 for the full control effect; nearly all actives have a fitted effect of over 60% in size
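Compound-treated KB-V1 multidrug-resistant cells, 72 h, 37 degrees C; viability by CellTiter-Glo. Fitted qHTS curves give the values.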
KB-3-1 cytotox: qHTS assay for MDR1-selective chemotherapeutics: Primary screen using the parental adenocarcinoma cell KB-3-1; KB-3-1 viability, CellTiter-Glo ATP luminescence, 72 h; Potency, µM (series often up to 46.1 µM), actives largely listed as cytotoxic; actives 1.4% (n = 400,000); AID 1347075, 2019; also: % is scaled to controls: 0 for no effect and ±100 for the full control effect; nearly all actives have a fitted effect of over 60% in size
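Using CellTiter-Glo luminescence, growth of non-resistant KB-3-1 adenocarcinoma cells is assessed 72 h after pin-tool compound addition at 37 °C. Normalized responses across the concentration series yield fitted curves.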
An asterisk follows results filed as active; i = inactive; u = inconclusive; x = not tested or not shown; [ ] = dose if it differs, or a comment. Calls follow the shape of the dose curve; as a rule, active = well fitted curve in the direction sought with a large enough effect; inconclusive = small, poorly fitted or top-dose-only effect, or another doubt; inactive = no such curve, though single readings can be large; an effect the other way counts as inactive or inconclusive. Potency is read from the fitted curve at half-maximal effect.

SMILES | SW480 rerep | RORg inh | Gal4-VP16 FLuc | MCF10A rereplic | KB-V1 cytotox | KB-3-1 cytotox
CCOc1nc(C#N)nc(N2CCOCC2)n1 | x | x | x | x | i | i
Cc1ccc(C2CC(=O)C=C(NCC(C)C)C2)cc1 (centres undefined) | -12% | 9% | -3% | u | u | u
Cc1csc(NC(=O)c2sccc2C)n1 | -2% | -31% | u | 2% | i | u
Cc1ccc(C(=O)NCC(=O)NCCSc2ccc(Br)cc2)cc1 | -1% | x | x | 1% | u | i
COc1ccc(S(=O)(=O)N2CCOCC2)cc1NC(=O)Cc1ccc2c(c1)OCCO2 | -2% | x | x | -6% | 18µM* | i
CC(Oc1ccccc1)C(=O)Nc1ccc(OCc2cc(=O)n3ccsc3n2)cc1 (centres undefined) | x | x | x | x | i | i
O=C(NCCC1=CCCCC1)c1ccc2c(c1)N(Cc1ccccc1F)C(=O)c1ccccc1S2=O (centres undefined) | x | x | x | x | i | i
CSc1nc(N2CCOCC2)c2c(c1C#N)CC(C)(C)OC2 | -8% | 2% | -23% | 4% | 9.2µM* | u
CCC(NC(=O)CCCc1ccccc1)c1ccccc1 (centres undefined) | -52% | 6% | -9% | u | 18µM* | i
Cc1ccc(NC(=S)NCC23C=CC(O2)C2C(=O)N(c4ccc(C)cc4)C(=O)C23)cc1 (centres undefined) | u | u | 14µM* | u | 13µM* | i
CC1CCCC(NC(=O)C2COc3ccccc3O2)C1C (centres undefined) | -7% | x | x | 12% | 13µM* | i
CCOC(=O)C1=C(CSc2nc3c(cc2C#N)CN(C)CC3)OC(N)=C(C#N)C1c1ccc(Cl)cc1 (centres undefined) | u | 9% | -10% | 26µM* | i | i
Cc1ccc(C(=O)CCC(=O)Nc2ccc(Cl)c(S(=O)(=O)Nc3cccc(Cl)c3)c2)cc1 | -5% | 23% | 4% | 5% | 16µM* | i
CCOc1ccc2c(c1)[nH]c(=S)n2C | -17% | 8.9µM* | u | 4% | i | i
O=C(N/N=C1\C(=O)c2cccc3cccc1c23)c1ccc(O)cc1 | -3% | 0.071µM* | 0.32µM* | 10% | i | u
C=CCn1c(=S)[nH]c2scc(-c3cccs3)c2c1=O | -75% | 0.63µM* | 0.79µM* | u | i | i
CC1(C)CN=C(N(C(=O)Nc2ccccc2)c2ccccc2F)S1 | -2% | -1% | 27% | u | i | i
Cc1cccc(OCCN2C(=O)C(=O)c3cccc(C)c32)c1 | -5% | 3% | -5% | -1% | i | i
N=c1oc2ccccc2cc1-c1nc(-c2ccccc2)cs1 | 13µM* | u | -10% | 10µM* | 23µM* | i
CCOC(=O)c1nn(-c2ccccc2)c(C#N)c1NC(=O)c1nn(CC)cc1Br | 16% | 30% | -26% | 8% | i | i
O=C(N/N=C\c1ccccc1O)c1ccccc1O | x | 1µM* | 35µM* | x | x | x
O=C(Nc1ccccc1)N1CC2(CCN(C(=O)c3cc(C(F)(F)F)cc(C(F)(F)F)c3)CC2)C1 | x | -5% | -4% | x | x | x
CCN(CC)CCC(c1cc(OC)c(OC)c(OC)c1)c1c(OC)cc(OC)c2c1OC(=O)CC2c1ccc(N(C)C)cc1 (centres undefined) | x | 31% | -3% | x | x | x
O=C(N/N=C/c1cc(Cl)ccc1O)c1ccncc1 | 0.65µM* | 3.2µM* | u | u | u | u
O=C(c1cc(C(F)(F)F)cc(C(F)(F)F)c1)N1CCC2(CC1)CCN(c1ccccn1)CC2 | x | -2% | -16% | x | x | x
SMILES | SW480 rerep | RORg inh | Gal4-VP16 FLuc | MCF10A rereplic | KB-V1 cytotox | KB-3-1 cytotox
CC(=O)Nc1ccccc1NC(=O)C/C(C)=N/NC(=O)C1CCCCC1 | -3% | -16% | 4% | 5% | i | i
COCCn1c(C)cc(C(=O)CSc2cc(C)c3ccc(OC)cc3n2)c1C | 15% | 6.3µM* | 2.2µM* | u | i | u
Cc1cc(Br)ccc1NC(=O)CNC(=O)Cn1ncc(Cl)c(Cl)c1=O | u | -30% | u | 1.2µM* | u | 5.2µM*
CCc1ccc(/C=N/n2c(C)cc(C)c(C#N)c2=O)cc1 | -52% | u | 1% | 16% | 9.2µM* | i
CCNc1ncc2nc(-c3cn(C)c4ccccc34)c(=O)n(Cc3ccc(F)cc3)c2n1 | x | -16% | 3% | x | x | x
COc1ccc(-c2nc(N)ncc2Oc2ccccc2Br)c(O)c1 | 18% | -27% | -28% | u | i | i
O=C(NC1=NCCS1)c1cc(-c2cccs2)nc2ccccc12 | 7% | 25µM* | u | 20% | i | i
COc1ccc(NS(=O)(=O)c2cccc(C(=O)NN=Cc3ccc(OC)c(O)c3)c2)cc1 | -3% | x | x | 11% | u | i
COc1ccc(NC(=O)C(=O)NCC2CCCN2S(=O)(=O)c2cc(C)ccc2C)cc1 (centres undefined) | 16µM* | x | x | u | 5.8µM* | 5.8µM*
Cc1c(C(=O)N2CCCCC2)oc2ccc(Br)cc12 | 2% | x | x | 6% | u | i
CCOc1ccc(-c2cc(-c3nc(-c4ccc(C)cc4)no3)[nH]n2)cc1 | x | x | x | x | i | i
Oc1ccc2cc(SSc3ccc4cc(O)ccc4c3)ccc2c1 | x | 15% | -20% | x | x | x
C=CCc1c(C)[nH]c2c(OC)cccc2c1=S | -97% | 11µM* | u | 0% | i | i
O=C(C[n+]1ccccc1Cl)c1ccc2c(c1)CCCC2 | x | x | x | x | i | i
Cc1nn2c(nc1=O)NNC2(C)C(C)(C)C (centres undefined) | u | 11µM* | -14% | u | i | i
COc1ccccc1[C@H]1C(c2cccc(C)c2)=NN(c2ccccc2)[C@@H]1CO | 0.33µM* | 29% | -5% | u | i | i
Cc1ccc(NC(=O)N2CCN(Cc3ccc4c(c3)OCO4)CC2)cc1 | -1% | -3% | -15% | 0% | 21µM* | i
CC(C)C[C@H](NC(=O)c1nc[nH]c1C(=O)N1CCC(C)CC1)C(=O)OC(C)(C)C | 12% | 16µM* | u | u | i | i
Cc1ccc(C)c(-n2c(-c3csc(C)c3C)n[nH]c2=S)c1 | -10% | u | 5µM* | 10% | i | i
CCn1c(Cn2nnc(-c3ccccc3)n2)nnc1SCC(=O)Nc1ccc(C(C)=O)cc1 | -1% | 20% | 2% | 10% | i | i
